Data on 30 compounds can be found in PubChem BioAssay (EPA / NIEHS).

Inconclusive results are not listed. Activity calls are given as the source filed them. Rule for the calls, unless noted: active = hit-call score of the fitted dose curve at least 0.9, where 1 is the maximum; inconclusive = response in the unintended direction; inactive = score below 0.9.

Sequence of Estrogen receptor (Homo sapiens) (P03372 whole entry, looked up): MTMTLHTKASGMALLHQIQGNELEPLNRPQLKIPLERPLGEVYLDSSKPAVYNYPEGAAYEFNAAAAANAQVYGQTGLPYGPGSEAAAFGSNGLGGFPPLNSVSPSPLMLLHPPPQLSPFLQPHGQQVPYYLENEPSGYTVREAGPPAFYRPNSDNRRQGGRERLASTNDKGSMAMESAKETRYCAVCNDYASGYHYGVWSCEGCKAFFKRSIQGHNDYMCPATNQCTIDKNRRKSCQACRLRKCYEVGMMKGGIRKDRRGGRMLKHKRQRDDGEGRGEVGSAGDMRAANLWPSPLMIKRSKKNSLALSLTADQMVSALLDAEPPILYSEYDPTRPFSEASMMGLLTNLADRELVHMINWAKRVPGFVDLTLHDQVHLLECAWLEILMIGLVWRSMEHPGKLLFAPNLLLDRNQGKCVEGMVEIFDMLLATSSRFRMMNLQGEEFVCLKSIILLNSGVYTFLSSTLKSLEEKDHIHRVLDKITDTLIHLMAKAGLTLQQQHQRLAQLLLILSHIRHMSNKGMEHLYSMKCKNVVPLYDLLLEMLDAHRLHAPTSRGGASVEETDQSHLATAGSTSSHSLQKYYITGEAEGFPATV

The first test concerns the target Estrogen receptor (Homo sapiens) (UniProt P03372). Briefly: CCTE_Deisenroth_AIME_384WELL_LUC_Inactive: CCTE's 384-well Estrogen Receptor Transactivation Assay without AIME metabolic competence (ERTA luciferase; metabolism negative), Deisenroth Lab (AID 2284038).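 Note: VM7Luc4E2 breast cells given medium preincubated 2 h with S9-free microspheres; hits raise estrogen receptor luciferase signal so potencies reflect agonists.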 Put shortly: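 Metabolism-negative mode: AIME lids stamped in alginate-water, no hepatic S9. 2 h chemical incubation → medium onto VM7Luc4E2 ERTA, 24 h. Readout luciferase luminescence; gain-of-signal fit vs 17beta-estradiol. Conc. 0.002 - 200 uM.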
As to `Nc1ccc2ccccc2c1`, the call was inactive.
For `CCCCN(CC)C(=O)SCCC`, the call was inactive.
In the case of `Nc1ccc(Cl)cc1`, the compound was called inactive.
Turning to `[N-]=[N+]=[N-]`, the outcome was inactive.
The same measure, in the same setting: the value for `COC(N)=O` was “inactive”; that for `CCCCN(CCCC)SN(C)C(=O)Oc1cccc2c1OC(C)(C)C2` was “inactive”.
As to `O=[N+]([O-])c1ccccc1`, the compound was called inactive.
As to `CCCCN(CCCC)N=O`, the AC50 (commonly the midpoint of the concentration-response curve, whichever way the signal moves) is 85.5 µM (active).
Take `COCCOCCO`: the call was inactive.
`CCCCc1ccc(O)cc1`: the AC50 is 20.2 µM (active).
`CCN(CC)c1ccccc1`: the compound was called inactive.
Turning to `CCCCc1ccccc1`, the compound was classed as inactive.
For the compound `O=c1ssc(Cl)c1Cl`, the result was inactive.
As to `CCOP(=S)(Oc1ccc([N+](=O)[O-])cc1)c1ccccc1` (stereo not drawn), the half-maximal activity concentration (AC50) was 15.5 µM (active).
Take `CC(C)(C)OOC(C)(C)C`: the call was inactive.
Take `ClC(Cl)c1ccccc1`: the outcome was inactive.
As for `CCOS(=O)(=O)OCC`, the result was inactive.
As to `c1ccc(OP(Oc2ccccc2)Oc2ccccc2)cc1`, the AC50 was 75.4 µM (active).
Same read-out and setting: the value for `c1ccc2c(c1)Nc1ccccc1S2` was 27.7 µM (active).
`CCCN(CCC)c1c([N+](=O)[O-])cc(C(C)C)cc1[N+](=O)[O-]`: the outcome was inactive.
As to `OCC1CO1` (stereo not drawn), the call was inactive.
The same measure, in the same setting: the value for `CCCCC(CC)COP(=O)(Oc1ccccc1)Oc1ccccc1` (stereo not drawn) was “inactive”; that for `O=C(O)CF` was “inactive”.
`CCCCOCC1CO1` (stereo not drawn): the AC50 is 19.9 µM (active).
Turning to `CCOC(=O)c1ccccc1C(=O)OCC`, the result was inactive.
On to `Nc1cc2c3c(c1)C(c1ccccc1)=N[C@@H](NC(=O)c1cccnc1)C(=O)N3CC2`, for which the result was inactive.
Regarding `CC(Cl)(Cl)C(=O)O`, the compound was classed as inactive.
Take `CCC(C)(C)c1ccc(O)cc1`: the AC50 is 1.52 µM (active).
Regarding `c1nc[nH]n1`, the call was inactive.
Turning to `Cc1cccc(N)c1`, the result was inactive.

System in the next test: not listed separately
The test can be described thus: CCTE_Deisenroth_AIME_384WELL_CTox_Inactive: Cytotoxicity Assessment (CTOX) in CCTE's 384-well Estrogen Receptor Transactivation Assay without AIME metabolic competence (metabolism negative), Deisenroth Lab (AID 2284039).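 Note: cell viability via live-cell protease substrate cleaved to fluorescent probe; cells exposed 24 h to medium preincubated 2 h with alginate-water beads without S9; loss of fluorescence signal means loss of viability.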 In outline: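 Fluorescence from a live-cell protease substrate, read after 24 h in VM7Luc4E2 cells, indicated viability. Test medium came from a 2 h AIME step without hepatic S9 (alginate-water microspheres); concentrations spanned 0.002 - 200 uM, single technical replicate per run.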
Regarding `Nc1ccc2ccccc2c1`, the compound was classed as inactive.
On to `CCCCN(CC)C(=O)SCCC`, for which the result was inactive.
The same measure, in the same setting: the entry for `Nc1ccc(Cl)cc1` is “inactive”.
In the case of `CCCCN(CCCC)SN(C)C(=O)Oc1cccc2c1OC(C)(C)C2`, the outcome was inactive.
In the case of `O=[N+]([O-])c1ccccc1`, the outcome was inactive.
Turning to `CCCCN(CCCC)N=O`, the compound was called inactive.
As for `COCCOCCO`, the compound was classed as inactive.
With `CCCCc1ccc(O)cc1`, the compound was called inactive.
Regarding `CCN(CC)c1ccccc1`, the compound was classed as inactive.
On to `CCCCc1ccccc1`, for which the compound was classed as inactive.
As for `CCOP(=S)(Oc1ccc([N+](=O)[O-])cc1)c1ccccc1` (stereo not drawn), the result was inactive.
On to `ClC(Cl)c1ccccc1`, for which the result was inactive.
Same read-out and setting: the value for `CCOS(=O)(=O)OCC` was “inactive”; that for `c1ccc(OP(Oc2ccccc2)Oc2ccccc2)cc1` was “inactive”; that for `c1ccc2c(c1)Nc1ccccc1S2` was “inactive”.
Consider `CCCN(CCC)c1c([N+](=O)[O-])cc(C(C)C)cc1[N+](=O)[O-]`, for which the call was inactive.
For the compound `OCC1CO1` (stereo not drawn), the compound was called inactive.
Still for that read-out and setting: the entry for `CCCCC(CC)COP(=O)(Oc1ccccc1)Oc1ccccc1` (stereo not drawn) is “inactive”.
In the case of `O=C(O)CF`, the compound was classed as inactive.
As for `CCOC(=O)c1ccccc1C(=O)OCC`, the result was inactive.
As for `c1nc[nH]n1`, the compound was classed as inactive.
In the case of `Cc1cccc(N)c1`, the call was inactive.

Another test concerns the target Estrogen receptor (Homo sapiens) (UniProt P03372). Briefly: CCTE_Deisenroth_AIME_384WELL_LUC_Shift: CCTE's 384-well Estrogen Receptor Transactivation Assay with AIME metabolic competence data shift (ERTA luciferase; difference in metabolism positive and negative), Deisenroth Lab (AID 2284041; active = hit-call score of the fitted dose curve at least 0.9, where 1 is the maximum; inactive = score below 0.9;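 note: shift is response with S9 minus without S9 so positive means metabolism raised ER signal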). Put shortly:
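Test chemicals (0.002–200 uM, 10-point) were pre-incubated 2 h with alginate microspheres containing phenobarbital/beta-naphthoflavone-induced male Sprague Dawley rat liver S9 or water, then medium was transferred to VM7Luc4E2 cells for 24 h luciferase readout; shift = S9-positive minus S9-negative normalized response.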
Turning to `Nc1ccc2ccccc2c1`, the outcome was inactive.
With `CCCCN(CC)C(=O)SCCC`, the outcome was inactive.
Turning to `Nc1ccc(Cl)cc1`, the result was inactive.
Same read-out and setting: the value for `[N-]=[N+]=[N-]` was “inactive”; that for `COC(N)=O` was “inactive”.
The same measure, in the same setting: the entry for `CCCCN(CCCC)SN(C)C(=O)Oc1cccc2c1OC(C)(C)C2` is “inactive”.
With `O=[N+]([O-])c1ccccc1`, the outcome was inactive.
Turning to `CCCCN(CCCC)N=O`, the AC50 was 77.6 µM (active).
Consider `COCCOCCO`, for which the result was inactive.
Take `CCCCc1ccc(O)cc1`: the result was inactive.
`CCN(CC)c1ccccc1`: the result was inactive.
Still for that read-out and setting: the value for `CCCCc1ccccc1` was “inactive”.
Take `O=c1ssc(Cl)c1Cl`: the result was inactive.
As for `CCOP(=S)(Oc1ccc([N+](=O)[O-])cc1)c1ccccc1` (stereo not drawn), the result was inactive.
Take `CC(C)(C)OOC(C)(C)C`: the outcome was inactive.
On the same count and under the same terms, the value for `ClC(Cl)c1ccccc1` was “inactive”.
Consider `CCOS(=O)(=O)OCC`, for which the result was inactive.
Take `c1ccc(OP(Oc2ccccc2)Oc2ccccc2)cc1`: the AC50 is 60.5 µM (active).
Take `c1ccc2c(c1)Nc1ccccc1S2`: the outcome was inactive.
In the case of `CCCN(CCC)c1c([N+](=O)[O-])cc(C(C)C)cc1[N+](=O)[O-]`, the result was inactive.
With `OCC1CO1` (stereo not drawn), the result was inactive.
With `CCCCC(CC)COP(=O)(Oc1ccccc1)Oc1ccccc1` (stereo not drawn), the result was inactive.
As to `O=C(O)CF`, the outcome was inactive.
For `CCCCOCC1CO1` (stereo not drawn), the AC50 is 8.76 µM (active).
Still for that read-out and setting: the figure for `CCOC(=O)c1ccccc1C(=O)OCC` is 45.2 µM (active); for `Nc1cc2c3c(c1)C(c1ccccc1)=N[C@@H](NC(=O)c1cccnc1)C(=O)N3CC2` it is 39.4 µM (active).
Turning to `CC(Cl)(Cl)C(=O)O`, the outcome was inactive.
For `CCC(C)(C)c1ccc(O)cc1`, the AC50 was 0.0296 µM (active).
In the case of `c1nc[nH]n1`, the outcome was inactive.
In the case of `Cc1cccc(N)c1`, the outcome was inactive.

System in a further test: not listed separately
Briefly: CCTE_Shafer_MEA_acute_AB: CCTE's Alamar Blue Assay for Cytotoxicity in the Neural Acute Assay, Shafer Lab (AID 2284069).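 Note: active compounds lower the viability signal compared with DMSO wells.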 Put shortly: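 Cytotoxicity endpoint for acute MEA exposures of primary rat cortical neurons on day 13 or 15. Resazurin reduction is read fluorescently at 544/590 nm, with DMSO as the negative-control baseline.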
In general terms: Alamar Blue is a resazurin reagent that responds to reducing activity.
As for `[N-]=[N+]=[N-]`, the compound was called inactive.
As for `COCCOCCO`, the compound was called inactive.
As to `CCOP(=S)(Oc1ccc([N+](=O)[O-])cc1)c1ccccc1` (stereo not drawn), the compound was classed as inactive.
For `c1ccc2c(c1)Nc1ccccc1S2`, the outcome was inactive.
The same measure, in the same setting: the entry for `CC(Cl)(Cl)C(=O)O` is “inactive”; for `CCC(C)(C)c1ccc(O)cc1` it is “inactive”.
